From PubChem
The list is not random: actives were taken first. Their share in the collection is about 7.4%.
FLuc counter = qHTS profiling assay for firefly luciferase inhibitor/activator using purifed enzyme and Km concentrations of substrates (counterscreen for miR-21 project); purified FLuc, Km substrates, luminescence inhibition; Potency, µM (titrated, usually from 57.5 µM), hits mostly inhibitors; actives 6.9% (n = 360,000); also: nearly all actives have a fitted effect of over 55% in size
Target sequence (P08659 whole entry, looked up): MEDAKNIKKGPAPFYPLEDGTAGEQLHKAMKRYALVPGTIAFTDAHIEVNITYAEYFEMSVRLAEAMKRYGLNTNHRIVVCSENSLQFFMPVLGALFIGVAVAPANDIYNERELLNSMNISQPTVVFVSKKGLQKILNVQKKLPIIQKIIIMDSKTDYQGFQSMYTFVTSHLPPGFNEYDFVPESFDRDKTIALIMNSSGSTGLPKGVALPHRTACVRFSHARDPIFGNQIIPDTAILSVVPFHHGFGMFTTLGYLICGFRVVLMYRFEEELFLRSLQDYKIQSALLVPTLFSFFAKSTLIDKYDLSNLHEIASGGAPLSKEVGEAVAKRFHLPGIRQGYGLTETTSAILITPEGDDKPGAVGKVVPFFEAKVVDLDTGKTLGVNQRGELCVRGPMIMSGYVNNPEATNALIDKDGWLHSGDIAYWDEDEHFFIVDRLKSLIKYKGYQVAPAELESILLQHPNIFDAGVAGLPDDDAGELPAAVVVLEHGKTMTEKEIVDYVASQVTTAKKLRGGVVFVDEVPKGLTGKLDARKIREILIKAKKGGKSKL
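Biochemical qHTS of compounds, final roughly 60 µM downward over six points, against 10 nM purified firefly luciferase using Km concentrations of substrates (10 uM D-luciferin, 10 uM ATP) in Tris acetate pH 7.5 buffer; luminescence output.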
SMN2 splice up = qHTS Assay for Enhancers of SMN2 Splice Variant Expression; Potency, µM (highest dose often 46.1 µM), usual class: activators; AID 1458, 2008; actives 2.8% (n = 210,000); HEK293 SMN2-luciferase splicing reporter, luminescence, 30-36 h; also: nearly all actives have a fitted effect of over 55% in size
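HEK293 cells carry an SMN2 […]–luciferase reporter in which exon 7 inclusion puts luciferase in frame. Cells were plated 10-12 h before compound addition, then incubated 30-36 h at 37C. ONE-Glo luminescence was read; sodium butyrate at 4.5 mM final served as control.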
p53 reactivation = qHTS assay for re-activators of p53 using a Luc reporter; H1299 p53-A138V BP100-luciferase reporter, luminescence, 24 h; Potency, µM (titrated, usually from 92.2 µM), usual class: activators; actives 0.063% (n = 320,000); also: nearly all actives have a fitted effect of over 45% in size
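H1299 (p53-null), stable ts p53-A138V + BP100-Luc; 1000 cells/well, Opti-MEM/10% FBS; cpd 4 pt, 1:5; 24 h, 37 deg C, 5% CO2; detection reagent 10 min RT; luminescence.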
NPC1 promoter act = qHTS Assay for NPC1 Promoter Activators. Huh7 NPC1 promoter luciferase reporter, 24 h. Potency, µM (highest dose often 9.22 µM), actives largely listed as activators. actives 2.4% (n = 320,000); also: nearly all actives have a fitted effect of over 60% in size
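In 1536-well qHTS, Huh7 cells harboring an NPC1 promoter–luciferase construct received compound for 24 h; activation was quantified by luminescence following luciferase reagent addition.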
Rab9 prom act = qHTS Assay for Rab9 Promoter Activators. actives 2.8% (n = 320,000). Huh7 Rab9 promoter-luciferase reporter, luminescence, 24 h. Potency, µM (highest dose often 9.22 µM), hits mostly activators; also: nearly all actives have a fitted effect of over 60% in size
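Rab9 promoter-driven luciferase in stably transfected Huh7 cells; 1500 cells/well rested 2 h, exposed to compound in DMSO for 24 h at 37 °C, 5% CO2. Luminescence read 10 min after adding luciferase reagent at ambient temperature.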
ELG1 genotoxic = qHTS screen for small molecules that induce genotoxicity in human embryonic kidney (HEK293T) cells expressing luciferase-tagged ELG1. HEK293T ELG1-luciferase reporter, luminescence, 16 h. Potency, µM (series often up to 46 µM), hits mostly activators. actives 1.3% (n = 330,000); also: nearly all actives have a fitted effect of over 60% in size
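HEK293T cells expressing luciferase-tagged ELG1 were treated with compound or DMSO for 16 hr at 37°C. Luciferase activity was then read after 30 min with ONE-Glo at room temperature; rising signal flags genetic stress.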
Of the large screens only hits and unclear results are named; the others gave an inactive call. Calls follow the shape of the dose curve; as a rule, active = well fitted curve in the direction sought with a large enough effect; inconclusive = small, poorly fitted or top-dose-only effect, or another doubt; inactive = no such curve, though single readings can be large; an effect the other way counts as inactive or inconclusive.

Cc1cc(-c2cc(-c3ccccc3)on2)nc(NC2CCCC2)n1	FLuc counter inconclusive (no result: SMN2 splice up)
COc1ccc(CNC(=O)c2noc3c2CCCCC3)cc1	FLuc counter inconclusive, Rab9 prom act inconclusive
Cc1cc(N2CCOCC2)n2nc(C(F)(F)F)c(-c3ccccc3)c2n1	none (no result: SMN2 splice up)
Cc1ccc(-c2nnc(NC3CCCC3)s2)cc1	FLuc counter 3µM, NPC1 promoter act 0.63µM, Rab9 prom act 0.5µM, ELG1 genotoxic inconclusive (no result: SMN2 splice up, p53 reactivation)
CC1(C)CC[C@]2(C)CC[C@@]3(C)C(=CCC4[C@@]5(C)CCC(O)C(C)(C)C5CC[C@@]43C)C2C1 (some centres undefined)	none (no result: FLuc counter, p53 reactivation, NPC1 promoter act, Rab9 prom act, ELG1 genotoxic)
CN(C)/C=N/c1sc2c(c1C#N)CCC2	none
CCc1ccc(Nc2nnc(SCC(=O)NCCN3C(=O)CSC3=O)s2)cc1	FLuc counter 1.9µM, SMN2 splice up 11µM, Rab9 prom act inconclusive, ELG1 genotoxic inconclusive
CC(=O)Nc1ccc(NC(=O)CCCn2nc(C)c3sc4ccccc4c3c2=O)cc1	none (no result: SMN2 splice up, p53 reactivation, NPC1 promoter act, Rab9 prom act, ELG1 genotoxic)
Cc1ccc(OCC(=O)Nc2cccc(S(=O)(=O)NC3=NCCCCC3)c2)cc1C	FLuc counter 15µM (no result: SMN2 splice up)
CCOCCCNC(=O)c1cccc(OC2CCN(S(C)(=O)=O)CC2)c1	FLuc counter 11µM, NPC1 promoter act 3.5µM, Rab9 prom act 2.8µM, ELG1 genotoxic inconclusive (no result: SMN2 splice up)
O=C(Nc1cccc2cccnc12)c1cccc2ccccc12	FLuc counter inconclusive
COc1cc(CNc2ccc3c(c2)ncn3C(C)C)cc(OC)c1OC	none (no result: p53 reactivation, NPC1 promoter act, Rab9 prom act, ELG1 genotoxic)
CCN(c1ccc(NC(=O)c2ccc(N3CCCC3=O)cc2)cc1)C(C)C	FLuc counter inconclusive, ELG1 genotoxic 6.51µM (no result: SMN2 splice up)
NC(=O)c1ccc(SCC(=O)OCC(=O)NCc2cccs2)c([N+](=O)[O-])c1	none (no result: FLuc counter, SMN2 splice up)
O=C(Nc1ccc2nc(-c3cccs3)[nH]c2c1)c1cccs1	none
CCc1ccc(C(=O)Cn2ccsc2=N)cc1	FLuc counter 1.3µM, p53 reactivation inconclusive, NPC1 promoter act 1.6µM, Rab9 prom act 0.71µM, ELG1 genotoxic inconclusive (no result: SMN2 splice up)
CC(=O)c1cnc2nc(SCc3cccc(C)c3)nn2c1C	none (no result: SMN2 splice up)
CCn1c(C)nc2cc(C(=O)N/N=C/c3ccc(O)c(O)c3O)ccc21	FLuc counter 13µM
N#Cc1ccc(/C=C/C(=O)c2cccnc2)cc1	ELG1 genotoxic inconclusive
O=C(OCc1ccccc1)c1ccc2c(c1)-c1ccccc1C2=O	FLuc counter inconclusive, SMN2 splice up 13µM, p53 reactivation inconclusive, NPC1 promoter act inconclusive, Rab9 prom act inconclusive, ELG1 genotoxic 10µM
Cc1cccc(CNc2ncnc3ccc(-c4c(C)noc4C)cc23)c1	SMN2 splice up 5.6µM (no result: FLuc counter, p53 reactivation, NPC1 promoter act, Rab9 prom act, ELG1 genotoxic)
Cc1ccc(CSc2nc3cccnc3n2Cc2ccc(C(=O)NCCc3ccccc3)cc2)cc1	FLuc counter 0.48µM (no result: SMN2 splice up, p53 reactivation, NPC1 promoter act, Rab9 prom act, ELG1 genotoxic)
COc1ccc(NC(=O)C(=O)Nc2cccc3cccnc23)cc1OC	Rab9 prom act inconclusive (no result: SMN2 splice up)
O=C(CSc1n[nH]c(-c2ccccc2)n1)N1CCOCC1	FLuc counter inconclusive (no result: SMN2 splice up)
CC(=O)Nc1ccccc1-c1nc2ccccc2n(C(C)C(=O)Nc2cccc(C)c2C)c1=O (centres undefined)	none (no result: SMN2 splice up, p53 reactivation, NPC1 promoter act, Rab9 prom act, ELG1 genotoxic)
Cc1ccc(-n2nc(C)c3cc(C(=O)O)sc32)cc1	FLuc counter 19µM
COc1cc(NS(=O)(=O)c2cc(Br)cc3c2N(C(C)=O)C(C)C3)cc(OC)c1 (centres undefined)	none (no result: SMN2 splice up, p53 reactivation, NPC1 promoter act, Rab9 prom act, ELG1 genotoxic)
O=C(CSc1ncccn1)c1ccccc1Br	FLuc counter inconclusive, SMN2 splice up 12.6µM
Cc1cc(N2CCC(C)CC2)n2ncc(-c3ccccc3)c2n1	FLuc counter 0.76µM, p53 reactivation inconclusive, NPC1 promoter act 0.35µM, Rab9 prom act 0.32µM, ELG1 genotoxic 0.41µM
Cc1ccccc1NC(=S)NNC(=O)c1ccoc1C	p53 reactivation inconclusive, NPC1 promoter act inconclusive, Rab9 prom act inconclusive
